# According to the supplement of paper PMC10515830:
# Structures can show the parent of a compound that is named as a salt.
# Legend:
# Details in all cases: 10 µM; exposure time 6 h
# [1] = tested on: Danio rerio larvae (5 dpf); assay: difference in excitability vs DMSO (percentage points); higher = more excitable than DMSO
# Summary of the method: (§1)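 Library compounds were tested at 10 µM final in 100 µL egg water on wild-type 5 dpf zebrafish larvae in 96-well plates for 6 h, with 48 larvae per compound. After 3 h, plates at 28.5 ℃ were imaged every 6 s during a 3-h run of moving lines and 100 ms, 400Hz tones. Behaviours were quantified by Z-LaP Tracker and reported as the compound mean less the vehicle control mean, in percentage points.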
# [2] = tested on: Danio rerio larvae (5 dpf); assay: difference in startle response vs DMSO (percentage points); higher = stronger startle than DMSO
# Summary of the method: as §1
# [3] = tested on: Danio rerio larvae (5 dpf); assay: difference in activity during first hour vs DMSO (percentage points); higher = more activity than DMSO
# Summary of the method: as §1
# [4] = tested on: Danio rerio larvae (5 dpf); assay: difference in habituation to acoustic stimuli vs DMSO (percentage points); higher = more habituation than DMSO
# Summary of the method: as §1
# [5] = tested on: Danio rerio larvae (5 dpf); assay: difference in combined optomotor response to red, green and blue moving lines vs DMSO (percentage points); higher = stronger optomotor response than DMSO
# Summary of the method: as §1
Structure (SMILES),difference in excitability [1],difference in startle response [2],difference in activity during first hour [3],difference in habituation to acoustic stimuli [4],difference [5]
CCCCCCCCCCCCCCCCCCCCCCO [Docosanol],3.23,1.61,-0.528,-2.06,0.854
C=CC(N)CCC(=O)O (stereo not given) [Vigabatrin],-1.24,5.92,1.31,1.13,-0.249
Nc1cc(Cl)c(N=C2NCCN2)c(Cl)c1 [Apraclonidine (hydrochloride)],8.82,7.97,-13.7,-0.961,-2.54
COCCCC/C(=N\OCCN)c1ccc(C(F)(F)F)cc1 [Fluvoxamine (maleate)],13.2,-1.76,-21.1,-3.73,5.3
CCC1(c2ccccc2)C(=O)NCNC1=O [Primidone],3.77,4.38,11.2,-0.65,9.02
Cc1nnc(C(C)C)n1C1C[C@H]2CC[C@@H](C1)N2CC[C@H](NC(=O)C1CCC(F)(F)CC1)c1ccccc1 (stereo in doubt) [Maraviroc],11.9,-3.97,5.94,-1.89,4.5
CC[N+](C)(C)c1cccc(O)c1 [Edrophonium (chloride)],-0.775,-0.613,5.67,7.33,3.51
CN1CC(=O)N2[C@H](c3ccc4c(c3)OCO4)c3[nH]c4ccccc4c3C[C@@H]2C1=O [Tadalafil],3.64,1.33,0.0422,3.67,6.23
NCCNCCNCCN [Trientine (hydrochloride)],15.9,-0.163,13,-1.81,-9.36
Cc1ccc(C)c(OCCCC(C)(C)C(=O)O)c1 [Gemfibrozil],14.3,-10.7,-1.6,-4.26,4.28
CN1CCN(C2=Nc3ccccc3Oc3ccc(Cl)cc32)CC1 [Loxapine (succinate)],20.5,-13.4,43.6,-11,-0.239
O=C1NC(=O)C(c2ccccc2)(c2ccccc2)N1 [Phenytoin],-0.551,-0.35,-12.3,5.69,0.724
COC1=CC(=O)C[C@@H](C)[C@]12Oc1c(Cl)c(OC)cc(OC)c1C2=O [Griseofulvin],3.76,5.64,19.9,2.87,8.4
Cc1ccc(C(=O)Nc2ccc(CN3CCN(C)CC3)c(C(F)(F)F)c2)cc1C#Cc1cnc2cccnn12 [Ponatinib],7.08,-6.04,-11,-7.62,-12.5
C/C=C1\NC(=O)[C@H]2CSSCC/C=C/[C@H](CC(=O)N[C@H](C(C)C)C(=O)N2)OC(=O)[C@H](C(C)C)NC1=O [Romidepsin],2.86,-0.00342,21,0.496,8.55
CC(=O)O[C@]1(C(C)=O)CC[C@H]2[C@@H]3CCC4=CC(=O)CCC4=C3[C@@H](c3ccc(N(C)C)cc3)C[C@@]21C [Ulipristal Acetate],4.89,-8.5,-5.48,5.46,-10.6
Clc1ccc(CO/N=C(\Cn2ccnc2)c2ccc(Cl)cc2Cl)c(Cl)c1 [Oxiconazole (nitrate)],5.37,-6.72,-22.9,-11,-17.3
CO[C@H]1/C=C/O[C@@]2(C)Oc3c(C)c(O)c4c(O)c(c(/C=N/N5CCN(C)CC5)c(O)c4c3C2=O)NC(=O)/C(C)=C\C=C\[C@H](C)[C@H](O)[C@@H](C)[C@@H](O)[C@@H](C)[C@H](OC(C)=O)[C@@H]1C [Rifampicin],2.43,2.9,8.79,-1.68,-3.29
c1ccc2c(CC3=NCCN3)cccc2c1 [Naphazoline (hydrochloride)],10.4,-5.95,0.867,-2.18,-3.73
CC(=O)N[C@H]1[C@H]([C@H](O)[C@H](O)CO)OC(C(=O)O)=C[C@@H]1NC(=N)N [Zanamivir],1.36,-2.53,-16.7,1.69,-6.11
CC(=O)O[C@]1(C(C)=O)CC[C@H]2[C@@H]3C[C@H](C)C4=CC(=O)CC[C@]4(C)[C@H]3CC[C@@]21C [Medroxyprogesterone 17-acetate],9.28,-1.88,-1.67,-11.4,-9.37
O=C(O[C@H]1CN2CCC1CC2)N1CCc2ccccc2[C@@H]1c1ccccc1 [Solifenacin (succinate)],3.16,-8.09,25.6,-1.09,1.96
Nc1nc2c(ncn2COCCO)c(=O)[nH]1 [Acyclovir],2.27,2.62,-4.23,8.37,-2.63
N=C(N)NCCCC[C@@H]1NC(=O)CCSSC[C@@H](C(N)=O)NC(=O)[C@@H]2CCCN2C(=O)[C@H](Cc2c[nH]c3ccccc23)NC(=O)[C@H](CC(=O)O)NC(=O)CNC1=O [Eptifibatide],10.9,3.19,5.64,-3.64,2.85

Structure (SMILES),difference in excitability [1],difference in startle response [2],difference in activity during first hour [3],difference in habituation to acoustic stimuli [4],difference [5]
Clc1ccc2c(c1)C(N1CCNCC1)=Nc1ccccc1O2 [Amoxapine],6.07,-0.987,35.7,-1.72,12.4
CCc1c(C)[nH]c2c1C(=O)C(CN1CCOCC1)CC2 (stereo not given) [Molindone (hydrochloride)],4.99,-3.27,-7.67,-1.62,-2.83
C#C[C@]1(O)CC[C@H]2[C@@H]3CCC4=CC(=O)CC[C@@H]4[C@H]3CC[C@@]21CC [Levonorgestrel],2.02,-3.01,-12.7,-0.397,3.05
COC(=O)N(C)c1c(N)nc(-c2nn(Cc3ccccc3F)c3ncccc23)nc1N [Riociguat],1.63,0.148,7.75,4.38,-2.92
CCCS(=O)(=O)Nc1ccc(F)c(C(=O)c2c[nH]c3ncc(-c4ccc(Cl)cc4)cc23)c1F,-2.43,-1.48,-5.03,2.88,-0.602
CC(=O)NCCCS(=O)(=O)O [Acamprosate (calcium salt)],5.62,1.29,-8.55,7.23,4.69
O=C(O)CCCN1CCC(O[C@@H](c2ccc(Cl)cc2)c2ccccn2)CC1 [Bepotastine (besylate)],13.3,3.74,0.00178,0.195,1.29
NC(=O)NO [Hydroxyurea],-1.52,8.36,2.09,5.31,3.68
COc1cc2nccc(Oc3ccc(NC(=O)NC4CC4)c(Cl)c3)c2cc1C(N)=O [Lenvatinib],13.6,6.75,-8.05,1.57,10.3
CCOc1ccc(Cc2cc([C@]34OC[C@](CO)(O3)[C@@H](O)[C@H](O)[C@H]4O)ccc2Cl)cc1 [Ertugliflozin],0.00277,-5.35,3.38,4.89,1.51
Cc1ccc(C(=O)c2cc(O)c(O)c([N+](=O)[O-])c2)cc1 [Tolcapone],5.24,-9.07,8.3,-6.19,-0.989
CC(=O)S[C@@H]1CC2=CC(=O)CC[C@]2(C)[C@H]2CC[C@@]3(C)[C@@H](CC[C@@]34CCC(=O)O4)[C@H]12 [Spironolactone],2.95,-1.12,0.438,-0.129,-0.69
COc1c(C)c2c(c(O)c1C/C=C(\C)CCC(=O)O)C(=O)OC2 [Mycophenolic Acid],2.6,4.16,-1.66,-0.729,8.73
CCOC(=O)c1ccc(C#Cc2ccc3c(c2)C(C)(C)CCS3)nc1 [Tazarotene],13.2,-9.42,54.2,-9.47,-15.1
CCCCCCCCc1ccc(CCC(N)(CO)CO)cc1 [Fingolimod],5.87,-4.94,-2.73,-2,-4.81
CN(CCOc1ccc(CC2SC(=O)NC2=O)cc1)c1ccccn1 (stereo not given) [Rosiglitazone],6.79,-7.02,26.9,-12.6,-6.71
CC(C(=O)O)c1ccc(-c2ccccc2)c(F)c1 (racemic) [(±)-Flurbiprofen],17.6,-8.24,15,-6.69,-3.74
C[C@@H](c1ncncc1F)[C@](O)(Cn1cncn1)c1ccc(F)cc1F [Voriconazole],4.54,3.6,-18.9,3.51,5.07
CCOC(=O)[C@H](CCc1ccccc1)N[C@@H](C)C(=O)N1Cc2ccccc2C[C@H]1C(=O)O [Quinapril (hydrochloride)],-1.99,-2.06,12.4,-0.155,2.4
Cc1nnc(SCC2=C(C(=O)O)N3C(=O)[C@@H](NC(=O)Cn4cnnn4)[C@H]3SC2)s1 [Cefazolin (sodium salt)],9.87,-2.79,7.43,-0.463,5.77
Cc1nccn1CC1CCc2c(c3ccccc3n2C)C1=O (stereo not given) [Ondansetron (hydrochloride hydrate)],12.1,-1.85,6.77,-3.59,4.66
COc1cc2/c(=N/c3ccc(Br)cc3F)nc[nH]c2cc1OCC1CCN(C)CC1 [Vandetanib],12.1,-1.93,-4.76,5.41,6.09
CCN1CC(CCN2CCOCC2)C(c2ccccc2)(c2ccccc2)C1=O (stereo not given) [Doxapram (hydrochloride hydrate)],1.64,-4.79,16.8,-5.51,1.89
